# Test results: PubChem BioAssay AID485364 (National Center for Advancing Translational Sciences (NCATS), 2010)
# In all, about 360,000 compounds went through this assay and about 11,000 (3.1%) were called active. Not shown: some 4% with an inconclusive outcome. For the sample, actives were picked, then their nearest neighbours and some compounds at random. Values without a mark were called inactive. Calls follow the shape of the dose curve; as a rule, active = well fitted inhibition curve with a large enough effect; inconclusive = small, poorly fitted or top-dose-only effect; inactive = no such curve, though single readings can be large or run the other way.
# Target: Schistosoma mansoni thioredoxin glutathione reductase (TGR) (UniProt Q962Y6)
# Assay: qHTS Assay for the Inhibitors of Schistosoma Mansoni Peroxiredoxins; also: nearly all actives have a fitted effect of over 60% in size
# Conditions: purified TGR, DTNB reduction, TNB absorbance 405 nm; series mostly up to 114 µM; activity change, negative = inhibition: at the top concentration
# Method in brief: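 First, TGR (20 nM dispensed) and NADPH were mixed with compound. Second, a 15 min room-temperature incubation followed. Third, further NADPH and then DTNB were added to start the reaction. Finally, TNB absorbance was monitored kinetically.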
# % is scaled to controls: 0 for no effect and ±100 for the full control effect; potency is read from the fitted curve at half-maximal effect.
Structure (SMILES),"activity change, negative = inhibition [%]",Potency
CC1=C(c2ccc(F)cc2)S(=O)(=O)N=C1N1CCC(C(=O)NCCc2ccccc2C)CC1,-1.75,–
Cc1cc2nc(-c3ccc(NC(=O)c4cc5ccccc5o4)cc3)oc2cc1C,-1.68,–
Cc1ccc2nc3c(cc(C(=O)NC4CCCCC4)c(=N)n3C(C)C)c(=O)n2c1,-3.44,–
O=C(CCCn1c(=O)c2cccn2c2cccnc21)NCc1ccc(F)cc1,5.29,–
COc1cccc(N2CCN(C3CC(=O)N(c4ccc(Cl)cc4)C3=O)CC2)c1 (stereo not given),–,39.8 µM (active)
O=C(CNC(=O)c1ccccc1)Oc1ccc([N+](=O)[O-])cc1,–,11.2 µM (active)
COc1cccc(N2C(=O)C3CCCN3C2c2ccc(F)cc2)c1 (stereo not given),0.707,–
COc1ccc(Cl)cc1NC(=O)CSc1nc(-c2cccs2)cc(C(F)(F)F)n1,-0.774,–
COc1ccc(-c2nc3ccc(C(=O)NCc4ccc(C)cc4)cc3nc2-c2ccc(OC)cc2)cc1,7.37,–
CCCN1CN=C(NS(=O)(=O)c2ccc(NC(C)=O)cc2)NC1,5.57,–
COc1ccc(-n2c(=O)c3c(c4cc(OC)ccc4n3C)n(Cc3cccc(C)c3)c2=O)cc1,-3.96,–
NC(=O)c1c(NC(=O)CSc2nnc(-c3ccco3)n2N)sc2c1CCCC2,–,11.2 µM (active)
O=C(COC(=O)CCc1c[nH]c(=O)[nH]1)Nc1ccccc1Cl,–,44.7 µM (active)
COC(=O)c1ccccc1NC(=O)Cc1ccccc1OC,0.626,–
CCOc1ccc(NC(=O)Cn2c(=O)n(CCCC(=O)NCc3ccc4c(c3)OCO4)c(=O)c3ccccc32)cc1,-0.638,–
O=C(CCS(=O)(=O)c1ccccc1Cl)Nc1ccc(S(=O)(=O)Nc2ncccn2)cc1,–,14.1 µM (active)
CCOC(=O)c1ccc(NC(=O)CC2C(=O)N(c3cccc(OC)c3)C(=O)N2C2CCCCC2)cc1 (stereo not given),6.04,–
Cc1ccc(CN2CCNC(=O)C2CC(=O)NCc2csc(C(C)C)n2)cc1 (stereo not given),-32.4,–
C=Cc1ccc(Cn2c(C(=O)OC)cc3sc(C)cc32)cc1,5.62,–
O=C(CSc1nc2ccccc2c(=O)n1CCCO)NC1CC1,4.65,–
CC(=O)c1cccc(NC(=O)c2nc(-c3ccccc3)n(-c3cccc(C)c3)n2)c1,-6.73,–
CCOC(=O)c1ccc(NC(=O)CCn2cnnn2)cc1,–,89.1 µM (active)

Structure (SMILES),"activity change, negative = inhibition [%]",Potency
Cc1[nH]c(=O)c(C(=O)/C=C/c2ccccc2)c2c1CCCC2,–,35.5 µM (active)
COc1ccc(S(=O)(=O)NCC(c2ccc(N(C)C)cc2)N2CCCC2)cc1 (stereo not given),-1.69,–
COc1ccc(Nc2ncc3c(n2)CCN(C(=O)OC(C)(C)C)C3)cc1,–,inactive
CC(C)(C)c1ccc(S(=O)(=O)N2CCN(C(=O)c3cc(-c4ccc(Br)cc4)n[nH]3)CC2)cc1,2.88,–
CCOc1ccccc1C(=O)NCC(c1ccc(N(C)C)cc1)N1CCCC1 (stereo not given),-0.18,–
COc1ccc(NC(=O)CN(C)C(=O)c2n[nH]c3ccccc23)cc1,1.25,–
Cc1ccc(C)c(N2C(=O)N(Cc3c(F)cccc3Cl)c3ccccc3S2(=O)=O)c1,12.1,–
COc1ccc(-n2nc(C(=O)NCCc3ccc(Cl)cc3)c3c4ccccc4n(C)c3c2=O)cc1Cl,8.82,–
COc1cc(C2C(C(=O)c3ccco3)=C(O)C(=O)N2c2cc(C)on2)ccc1OCc1ccccc1 (stereo not given),-13.7,–
CCOC(=O)c1ccc(NC(=O)CS(=O)(=O)c2cn(CC)c3ccccc23)cc1,1.35,–
COc1ccc(NC(=O)CSc2nc(SC)ns2)c(OC)c1,26.6,–
Cc1ccc2nc(COc3ccc(NC(=O)COc4ccccc4F)cc3)cc(=O)n2c1,2.09,–
NS(=O)(=O)c1ccc(-c2ccc(/C=C3\SC(=O)NC3=O)o2)cc1,-18.6,–
Cc1nnc(NC(=O)C(c2ccccc2)c2ccccc2)s1,-4.87,–
Cc1ccc(CCNC(=O)c2ccc(CNS(=O)(=O)c3ccc(C)cc3)cc2)cc1,-4.55,–
COc1ccc(-c2nc3sc(CCNS(=O)(=O)c4ccc(F)c(C)c4)c(C)n3n2)cc1,6.57,–
O=C(NCCc1csc(-c2ccc(C(F)(F)F)cc2)n1)C(=O)Nc1ccc(F)c(Cl)c1,5.45,–
O=C1CCCC(O)=C1N=Nc1ccc(S(=O)(=O)N2CCOCC2)cc1,–,44.7 µM (active)
CC(C)c1ccc(NC(=O)Cn2c3ncccc3c(=O)n2-c2ccccc2)cc1,-12,–
O=C(Nc1ccc(Oc2ccccc2)cc1)C1CCN(S(=O)(=O)c2ccc(Cl)cc2)CC1,-7.31,–
O=C1Cc2cc(S(=O)(=O)Nc3ccc(OC(F)(F)F)cc3)cc3c2N1CCC3,5.73,–
COc1cccc(CN2CCc3nc(SCC(=O)Nc4ccccc4)[nH]c(=O)c3C2)c1,-2.13,–

Structure (SMILES),"activity change, negative = inhibition [%]",Potency
COC(=O)CCNc1ccc2c(c1)OCCO2,-0.529,–
O=C(NCc1ccco1)C(=O)c1cn(CC(=O)N2CCCCCC2)c2ccccc12,–,31.6 µM (active)
O=C(CSc1nnc(-c2cccnc2)n1Cc1ccco1)c1ccc(Cl)c(Cl)c1,–,22.4 µM (active)
CS/C(=C\[N+](=O)[O-])Nc1ccc(C)cc1,–,0.316 µM (active)
C=CCn1c(SCC(=O)NCCCO)nc2sc3c(c2c1=O)CCC3,-6.99,–
COC(=O)c1ccccc1NS(=O)(=O)c1ccc2c(c1)CCCN2C(C)=O,7.01,–
Cc1ccc2nc(N3C(=O)C(O)=C(C(=O)c4ccco4)C3c3cccc(O)c3)sc2c1 (stereo not given),-23.4,–
CC(=O)N1CCCc2cc(S(=O)(=O)N3CCC(C(=O)NCc4ccc(C)cc4)CC3)ccc21,-3.6,–
O=C(O)CCCC(=O)N1N=C(c2ccco2)CC1c1ccco1 (stereo not given),-32.6,–
COc1ccc(-c2nc(CN3CCN(c4ncccn4)CC3)c(C)o2)cc1C,0.814,–
CCN(CC(=O)Nc1c(F)cccc1F)C(=O)c1ccc(Sc2nncn2C)c([N+](=O)[O-])c1,0.198,–
CCOC(=O)c1c(NC(=O)c2cc(-c3ccc(Cl)cc3)on2)sc2c1CCCC2,-7.21,–
CN(C)S(=O)(=O)c1cccc(NC(=S)N/N=C/C(=O)c2ccccc2)c1,-1.78,–
Cc1c(-c2nsc(NC(=O)c3cccc(Cl)c3)n2)nnn1-c1ccccc1C(F)(F)F,9.29,–
COc1ccc(N=C2SC(C(=O)Nc3ccc(F)cc3)CC(=O)N2C)cc1 (stereo not given),-2.04,–
CC(C)c1ccc(NC(=O)C2CCN(c3nc(-c4ccc(C(C)C)cc4)no3)CC2)cc1,45,–
O=C(NCc1ccco1)C(c1ccncc1)N(C(=O)Cn1nnc2ccccc21)c1ccccc1 (stereo not given),-2.1,–
Cc1ccc(Cn2c(C)c3cnn(CC(=O)NCc4ccccn4)c(=O)c3c2C)cc1,–,35.5 µM (active)
CCCn1ccc2c(OCC(=O)NCc3ccc(F)cc3)cccc2c1=O,10.9,–
Cn1c(C(=O)Nc2cccc(C(F)(F)F)c2)cc2c(=O)n3ccccc3nc21,-5.71,–
CN1c2ccc(C=O)c3c(C=O)ccc(c23)N(C)C1(C)C,–,35.5 µM (active)
